Where “and” joins values, the source holds several entries; their conditions need not be identical. Equal entries are not always repeated. The panel holds about 83,000 compounds, 20% with a hit somewhere; the sample as a whole holds those more often.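 The test compound was applied at a single concentration to cells in 96-well plates for 48 hours, and percent growth was recorded.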 Calls of active or inactive are those of the source. Rule for the calls: active = growth percent below 10; inactive = the rest.
Each molecule was assayed on HL-60(TB) leukemia (assay: NCI-60 one-dose screen, 48 h (100 = growth as untreated, 0 = no growth, -100 = all killed)). Conditions: 10 µM unless noted.

Compound	growth
Cn1c(O)c(C=NCCN=Cc2c(O)n(C)c(=O)n(C)c2=O)c(=O)n(C)c1=O	-60% (active)
CCN1CCN(C(=O)[C@]23CCC(C)(C)C[C@@H]2C2=CC[C@@H]4[C@@]5(C)CCC(=O)C(C)(C)[C@@H]5CC[C@@]4(C)[C@]2(C)CC3)CC1	-35.8% (active)
CCN(CC)CCC(=O)c1cccc2ccccc12	102% (inactive)
O=C(Nc1ccc2cc3ccc(NC(=O)N4CCCCCC4)cc3nc2c1)N1CCCCCC1	-49.6% (active)
CC1CCC2(C(=O)O)CCC3(C)C(=CCC4C5(C)CCC(O)C(C)(C)C5CCC43C)C2C1C (stereo not given)	5.83% (active) and 40.2% (inactive)
COc1ccc(OC)c(-c2c(C#N)c(-c3cccs3)nc3c2c(-c2ccccc2)nn3-c2ccccc2)c1	107% (inactive)
CS(=O)(=O)c1nccc(-c2c(-c3cccc(OCCc4ccccc4)c3)nc3sccn23)n1	99.4% (inactive)
Cc1ccccc1/C=C/C(=O)c1cccc(OCCCOc2cccc(C(=O)/C=C/c3ccccc3C)c2)c1	78.2% [3 µM] (inactive)
Cc1cc(C)nc(NS(=O)(=O)c2ccc(Nc3nc4nc(NCc5ccccc5)nc(-c5ccc(O)cc5)c4c(=O)[nH]3)cc2)n1	1.48% (active)
COC(=O)/C(CCC=C(C)C)=C1\[C@@H](OC(C)=O)C[C@@]2(C)[C@H]1C[C@@H](O)[C@H]1[C@@]3(C)CC[C@H](NC(=O)c4cnccn4)[C@@H](C)[C@@H]3CC[C@@]12C	99.5% (inactive)
N#Cc1cnc(NCCc2ccncc2)nc1-n1cnc2ccccc21	37.7% (inactive)
O=[N+]([O-])c1cccc2ccc(N/N=C/c3ccccc3O)nc12	40.7% (inactive) and 50.5% (inactive)
CN1CCN(CCOc2ccc(-c3cnc4c(-c5ccccc5F)cnn4c3)cc2)CC1	-30.2% (active)
COc1ccccc1/C=C1\Oc2cc(OCCCN3CCCC3)ccc2C1=O	78.7% (inactive)
CN(C)CCCn1c2c(c3ncccc3c1=O)C(=O)c1ccccc1-2	45.6% (inactive)
COc1cc(C2CC(c3ccccc3)=NN2C=O)ccc1Oc1ccnc2cc(Cl)ccc12 (stereo not given)	33.5% (inactive)
O=C(Nc1cccc(-n2ccc3c(NC(=O)c4ccccc4)nccc32)c1)c1cccc(C(F)(F)F)c1	0.531% (active)
CN(CCn1sc(=O)n(Cc2ccccc2)c1=O)Cc1ccc2c(Cl)cc(Cl)c(O)c2n1	40.7% (inactive)
CCNC(=O)Nc1ccc(-c2nc3c(c(N4CCOC[C@@H]4C)n2)CCN(C2COC2)C3)cc1	82.6% (inactive) and 44.4% (inactive)
C=C1C(=O)O[C@H]2[C@H]1CC/C(COC(=O)CCC(=O)OC/C1=C/CC[C@@]3(C)O[C@H]3[C@H]3OC(=O)C(=C)[C@@H]3CC1)=C\CC[C@@]1(C)O[C@@H]21	-41.9% (active)

Compound	growth
CC[C@@H](C[C@H](CCO)c1ccccc1)c1cc2ccccc2o1	92.5% (inactive)
O=C1c2cccc3cccc(c23)C(=O)N1N1C(=O)c2cccc3c(N4CCOCC4)ccc(c23)C1=O	125% (inactive)
CNc1cc(-c2cccc(OC(F)(F)F)c2)nc2ccc(N3CCCC3)cc12	-43% (active) and -44.1% (active) and 1.92% (active)
CN(C)c1ccc(N=Nc2ccccn2)c(O)c1	-36.3% (active)
CCN1C(=O)N(CC)C2Nn3c(s/c(=C4\C(=O)N(C)c5ccccc54)c3=O)=NC21 (stereo not given)	21.1% (inactive)
O=C(O)c1ccc(=O)[nH]n1	111% (inactive)
O=C(O)c1[nH]c(=O)[nH]c(=O)c1[N+](=O)[O-]	127% (inactive)
COC(=O)Nc1nc2ccc(C(=O)c3ccccc3)cc2[nH]1	7.13% (active) and -59.3% (active) and -3.38% (active)
COc1cc2c(c(OC)c1OC)CCC(c1cccc(C(=O)Nc3cccc(Br)c3)c1)O2 (stereo not given)	101% (inactive)
Cc1ccc(/C=N/Nc2nc(Nc3ccccc3)nc(-n3nc(C)cc3C)n2)cc1	53.3% (inactive)
N#Cc1c(-c2ccc(O)cc2)c2c(N)nn(-c3ccccc3)c2[nH]c1=O	102% (inactive)
O=[N+]([O-])c1ccc(Oc2ccccc2)cc1	96.8% (inactive) and 79.2% (inactive)
CCCc1ccnc(NS(=O)(=O)c2ccc(N)cc2)n1	24.7% (inactive)
COc1cccc(C(=O)NNc2nc(N3CCN(C4CCCCC4)CC3)nc(N3CCN(C(c4ccccc4)c4ccccc4)CC3)n2)c1	18.5% (inactive)
CCCCCCCCCCCCCCCCNC(=O)Nc1ccc2ccccc2c1	95% (inactive)
COc1ccccc1C(C)=O	105% (inactive) and 102% (inactive)
CC[C@@H](C(=O)[C@H](C)[C@H](O)[C@@H](C)[C@H]1O[C@H]([C@@H](CC)C(=O)O)CC[C@H]1C)C1O[C@]2(C=C[C@@H](O)[C@]3(CC[C@@](C)([C@H]4CC[C@](O)(CC)[C@H](C)O4)O3)O2)[C@H](C)C[C@@H]1C (stereo not given in full)	-36.8% (active)
CC(=O)N1N=C(c2ccc(C(F)(F)F)c(F)c2)CC1c1[nH]c(C)c(C(=O)NCC(F)(F)F)c1C (stereo not given)	111% (inactive)
COc1ccccc1/C=C/C(=O)/C=C/c1ccccc1O	-5.37% (active)
C=C1C(=O)O[C@H]2[C@H]1CC/C(Cn1cc(CNC(=O)c3cc4ccccc4[nH]3)nn1)=C\CC[C@@]1(C)O[C@@H]21	-20.8% (active)

— PubChem BioAssay (NCI)
